The source of these data is ChEMBL document CHEMBL1961873, “Compounds: GSK PKIS; Assays: Nanosyn kinase panel” (2012).

The target in assay [1] is T1, Tyrosine-protein kinase ITK/TSK (Homo sapiens) (UniProt Q08881).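 Further: values are mean percent inhibition of ITK from the GSK PKIS screen.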
T1 sequence (whole entry): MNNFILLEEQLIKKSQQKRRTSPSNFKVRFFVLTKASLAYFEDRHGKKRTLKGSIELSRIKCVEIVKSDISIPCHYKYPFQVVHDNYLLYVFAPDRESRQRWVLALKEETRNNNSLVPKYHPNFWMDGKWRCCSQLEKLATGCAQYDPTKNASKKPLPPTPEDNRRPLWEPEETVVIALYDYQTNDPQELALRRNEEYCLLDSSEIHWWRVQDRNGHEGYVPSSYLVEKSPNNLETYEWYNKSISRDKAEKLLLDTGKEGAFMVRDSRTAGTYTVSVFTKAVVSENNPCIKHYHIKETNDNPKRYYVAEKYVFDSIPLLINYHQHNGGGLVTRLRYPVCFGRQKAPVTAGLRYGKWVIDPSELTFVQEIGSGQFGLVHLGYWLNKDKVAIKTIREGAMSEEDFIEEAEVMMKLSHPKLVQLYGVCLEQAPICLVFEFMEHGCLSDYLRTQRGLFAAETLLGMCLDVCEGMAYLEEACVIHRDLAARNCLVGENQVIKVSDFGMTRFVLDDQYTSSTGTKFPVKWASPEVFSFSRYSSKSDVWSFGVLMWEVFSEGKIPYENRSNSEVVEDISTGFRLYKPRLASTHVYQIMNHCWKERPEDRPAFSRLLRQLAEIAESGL
Conditions: at 1 µM.

For assay [2], the target named is Tyrosine-protein kinase JAK1 (Homo sapiens) (UniProt P23458). Conditions: at 0.1 µM.
The target is the same in assay [3]. Conditions: at 1 µM.
Assay [4] deals with Tyrosine-protein kinase JAK2 (Homo sapiens) (UniProt O60674). Conditions: at 0.1 µM.
Tyrosine-protein kinase JAK2 (Homo sapiens), sequence (O60674 whole entry): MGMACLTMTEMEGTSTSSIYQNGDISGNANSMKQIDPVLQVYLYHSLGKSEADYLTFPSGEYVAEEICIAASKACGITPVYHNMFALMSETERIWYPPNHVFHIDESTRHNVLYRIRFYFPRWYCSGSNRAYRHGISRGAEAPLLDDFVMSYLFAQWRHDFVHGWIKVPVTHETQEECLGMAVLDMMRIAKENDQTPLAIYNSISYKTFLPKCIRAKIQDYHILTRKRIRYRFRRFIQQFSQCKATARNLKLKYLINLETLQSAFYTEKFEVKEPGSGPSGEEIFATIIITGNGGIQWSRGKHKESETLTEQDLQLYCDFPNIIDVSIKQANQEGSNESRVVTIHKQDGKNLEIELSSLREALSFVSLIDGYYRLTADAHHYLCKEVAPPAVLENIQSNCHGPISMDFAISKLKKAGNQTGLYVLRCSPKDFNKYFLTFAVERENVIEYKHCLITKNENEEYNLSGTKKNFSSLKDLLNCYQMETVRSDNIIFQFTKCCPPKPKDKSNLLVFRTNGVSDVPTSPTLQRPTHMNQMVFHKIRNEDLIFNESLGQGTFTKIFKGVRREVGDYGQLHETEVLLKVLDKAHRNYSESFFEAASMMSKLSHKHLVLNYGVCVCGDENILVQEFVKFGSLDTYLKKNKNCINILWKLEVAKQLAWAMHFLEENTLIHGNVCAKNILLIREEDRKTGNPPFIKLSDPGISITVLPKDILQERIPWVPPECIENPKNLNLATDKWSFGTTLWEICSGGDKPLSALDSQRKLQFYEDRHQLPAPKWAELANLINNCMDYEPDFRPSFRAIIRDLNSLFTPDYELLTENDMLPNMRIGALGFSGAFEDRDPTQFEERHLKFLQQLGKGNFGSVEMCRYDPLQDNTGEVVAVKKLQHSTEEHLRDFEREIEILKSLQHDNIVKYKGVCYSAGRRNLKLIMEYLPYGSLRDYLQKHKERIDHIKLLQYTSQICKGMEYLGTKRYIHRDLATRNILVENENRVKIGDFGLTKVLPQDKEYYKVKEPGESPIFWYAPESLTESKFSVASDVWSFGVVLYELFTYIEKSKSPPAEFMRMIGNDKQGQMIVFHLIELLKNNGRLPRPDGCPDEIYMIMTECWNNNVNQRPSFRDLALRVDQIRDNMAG
For assay [5] the target is unchanged. Conditions: at 1 µM.
The target in assay [6] is T2, Tyrosine-protein kinase JAK3 (Homo sapiens) (UniProt P52333).
T2 sequence (whole entry): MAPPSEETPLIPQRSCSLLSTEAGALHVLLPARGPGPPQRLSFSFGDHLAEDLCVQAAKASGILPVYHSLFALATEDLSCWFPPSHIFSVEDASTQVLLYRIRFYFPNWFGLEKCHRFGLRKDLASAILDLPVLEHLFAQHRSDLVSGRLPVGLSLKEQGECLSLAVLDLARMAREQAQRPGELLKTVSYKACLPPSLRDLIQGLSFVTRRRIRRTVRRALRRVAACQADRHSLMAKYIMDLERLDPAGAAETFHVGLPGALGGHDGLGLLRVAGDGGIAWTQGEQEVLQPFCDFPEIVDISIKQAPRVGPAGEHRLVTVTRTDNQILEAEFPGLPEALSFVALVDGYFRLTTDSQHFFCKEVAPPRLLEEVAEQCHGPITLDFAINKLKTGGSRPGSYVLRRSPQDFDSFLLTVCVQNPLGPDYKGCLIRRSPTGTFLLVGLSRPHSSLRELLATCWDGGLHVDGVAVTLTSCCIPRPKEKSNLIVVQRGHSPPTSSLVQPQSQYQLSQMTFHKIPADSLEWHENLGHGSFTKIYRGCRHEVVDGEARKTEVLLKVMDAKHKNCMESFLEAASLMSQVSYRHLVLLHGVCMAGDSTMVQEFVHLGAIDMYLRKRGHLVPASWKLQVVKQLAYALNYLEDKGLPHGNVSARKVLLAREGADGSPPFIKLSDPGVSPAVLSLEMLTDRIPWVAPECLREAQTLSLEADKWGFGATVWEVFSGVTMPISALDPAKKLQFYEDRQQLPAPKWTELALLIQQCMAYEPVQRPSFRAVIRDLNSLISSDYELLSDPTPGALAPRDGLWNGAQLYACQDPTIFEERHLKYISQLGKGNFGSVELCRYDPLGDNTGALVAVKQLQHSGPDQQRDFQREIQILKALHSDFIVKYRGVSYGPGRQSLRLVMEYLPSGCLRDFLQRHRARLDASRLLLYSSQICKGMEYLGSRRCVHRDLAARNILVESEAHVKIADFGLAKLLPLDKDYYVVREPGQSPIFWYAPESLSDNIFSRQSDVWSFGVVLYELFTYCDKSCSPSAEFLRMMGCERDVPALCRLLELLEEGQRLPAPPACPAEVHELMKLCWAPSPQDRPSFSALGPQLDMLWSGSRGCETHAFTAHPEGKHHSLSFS
Conditions: at 0.1 µM.

The target in assay [7] is T2, Tyrosine-protein kinase JAK3 (Homo sapiens). Conditions: at 1 µM.
In assay [8] the target is Vascular endothelial growth factor receptor 2 (Homo sapiens) (UniProt P35968). Conditions: at 0.1 µM.
Vascular endothelial growth factor receptor 2 (Homo sapiens), sequence (P35968 whole entry): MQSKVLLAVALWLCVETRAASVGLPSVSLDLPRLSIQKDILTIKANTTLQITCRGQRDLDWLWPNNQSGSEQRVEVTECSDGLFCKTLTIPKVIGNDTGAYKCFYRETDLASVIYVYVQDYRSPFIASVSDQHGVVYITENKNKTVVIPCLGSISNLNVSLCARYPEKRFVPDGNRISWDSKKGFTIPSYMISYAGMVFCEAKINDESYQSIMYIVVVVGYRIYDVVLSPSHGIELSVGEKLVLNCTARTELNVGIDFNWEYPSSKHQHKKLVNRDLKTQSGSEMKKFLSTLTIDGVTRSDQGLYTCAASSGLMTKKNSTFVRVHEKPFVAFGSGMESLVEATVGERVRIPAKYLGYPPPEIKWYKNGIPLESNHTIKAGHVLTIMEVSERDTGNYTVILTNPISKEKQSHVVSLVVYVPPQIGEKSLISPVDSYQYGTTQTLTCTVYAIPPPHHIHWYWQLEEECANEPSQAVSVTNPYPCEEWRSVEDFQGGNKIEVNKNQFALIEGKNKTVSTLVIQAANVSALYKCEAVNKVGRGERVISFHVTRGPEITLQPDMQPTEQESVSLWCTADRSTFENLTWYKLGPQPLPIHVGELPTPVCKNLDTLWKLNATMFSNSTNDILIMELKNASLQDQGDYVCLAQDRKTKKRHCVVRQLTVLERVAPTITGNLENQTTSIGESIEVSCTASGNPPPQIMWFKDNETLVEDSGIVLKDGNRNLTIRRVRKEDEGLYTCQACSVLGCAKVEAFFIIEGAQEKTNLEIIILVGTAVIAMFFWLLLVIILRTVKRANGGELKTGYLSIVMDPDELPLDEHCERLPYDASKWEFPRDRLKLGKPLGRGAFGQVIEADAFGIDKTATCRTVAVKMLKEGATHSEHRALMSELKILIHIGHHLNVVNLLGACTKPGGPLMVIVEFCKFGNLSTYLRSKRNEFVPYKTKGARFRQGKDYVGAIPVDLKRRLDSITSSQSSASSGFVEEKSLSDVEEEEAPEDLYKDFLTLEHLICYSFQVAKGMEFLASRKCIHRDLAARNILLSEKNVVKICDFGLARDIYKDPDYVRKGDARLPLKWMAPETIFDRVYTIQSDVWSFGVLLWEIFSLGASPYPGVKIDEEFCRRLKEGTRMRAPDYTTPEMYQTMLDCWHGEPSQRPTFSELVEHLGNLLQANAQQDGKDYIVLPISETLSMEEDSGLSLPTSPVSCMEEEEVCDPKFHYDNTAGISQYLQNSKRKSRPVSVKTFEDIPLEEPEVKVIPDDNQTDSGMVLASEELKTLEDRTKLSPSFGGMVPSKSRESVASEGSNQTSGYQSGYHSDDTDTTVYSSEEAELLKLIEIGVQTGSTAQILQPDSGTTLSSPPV
Assay [9] has the same target. Conditions: at 1 µM.
Assay [10] deals with Mast/stem cell growth factor receptor Kit (Homo sapiens) (UniProt P10721). Conditions: at 0.1 µM.
Mast/stem cell growth factor receptor Kit (Homo sapiens), sequence (P10721 whole entry): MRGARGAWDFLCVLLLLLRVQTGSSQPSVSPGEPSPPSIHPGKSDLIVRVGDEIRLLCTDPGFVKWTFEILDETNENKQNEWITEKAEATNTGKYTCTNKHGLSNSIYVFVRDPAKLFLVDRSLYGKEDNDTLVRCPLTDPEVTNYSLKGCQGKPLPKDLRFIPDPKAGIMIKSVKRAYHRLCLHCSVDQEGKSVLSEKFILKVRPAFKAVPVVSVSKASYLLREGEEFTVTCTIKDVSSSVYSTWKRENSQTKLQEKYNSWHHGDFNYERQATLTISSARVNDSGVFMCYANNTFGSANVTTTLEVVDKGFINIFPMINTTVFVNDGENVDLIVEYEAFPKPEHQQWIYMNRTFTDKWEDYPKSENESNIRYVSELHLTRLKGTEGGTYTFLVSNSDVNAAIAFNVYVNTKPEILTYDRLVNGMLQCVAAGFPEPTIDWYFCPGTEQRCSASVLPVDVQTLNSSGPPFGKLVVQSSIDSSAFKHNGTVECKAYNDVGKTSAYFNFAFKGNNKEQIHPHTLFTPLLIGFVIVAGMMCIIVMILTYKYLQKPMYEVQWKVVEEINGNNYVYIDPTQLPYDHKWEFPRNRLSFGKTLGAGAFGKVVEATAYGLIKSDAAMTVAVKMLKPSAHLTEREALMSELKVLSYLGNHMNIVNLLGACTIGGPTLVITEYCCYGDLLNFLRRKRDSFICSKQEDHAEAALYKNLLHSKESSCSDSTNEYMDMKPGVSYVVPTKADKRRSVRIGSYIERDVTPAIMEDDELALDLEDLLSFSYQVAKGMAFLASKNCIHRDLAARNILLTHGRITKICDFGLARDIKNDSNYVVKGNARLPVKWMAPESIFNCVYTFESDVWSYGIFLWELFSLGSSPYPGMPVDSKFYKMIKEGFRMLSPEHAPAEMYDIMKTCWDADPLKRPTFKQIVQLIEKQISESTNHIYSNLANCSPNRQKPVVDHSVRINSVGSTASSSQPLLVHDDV
Assay [11] shares this target. Conditions: at 1 µM.
In assay [12] the test system is Mast/stem cell growth factor receptor Kit (Homo sapiens), P10721 [D816V]. Conditions: at 0.1 µM.
Mast/stem cell growth factor receptor Kit (Homo sapiens), P10721 [D816V], sequence (P10721 whole entry D816V): as the sequence (P10721 whole entry) above, with D816V counted along it
The test system is the same in assay [13]. Conditions: at 1 µM.
For assay [14], the system named is Mast/stem cell growth factor receptor Kit (Homo sapiens), P10721 [T670I]. Conditions: at 0.1 µM.
Mast/stem cell growth factor receptor Kit (Homo sapiens), P10721 [T670I], sequence (P10721 whole entry T670I): as the sequence (P10721 whole entry) above, with T670I counted along it
The test system is the same in assay [15]. Conditions: at 1 µM.
Assay [16] relates to Mast/stem cell growth factor receptor Kit (Homo sapiens), P10721 [V560G]. Conditions: at 0.1 µM.
Mast/stem cell growth factor receptor Kit (Homo sapiens), P10721 [V560G], sequence (P10721 whole entry V560G): as the sequence (P10721 whole entry) above, with V560G counted along it
Assay [17] shares this test system. Conditions: at 1 µM.
Assay [18] addresses Tyrosine-protein kinase Lck (Homo sapiens) (UniProt P06239). Conditions: at 0.1 µM.
For assay [19] the target is unchanged. Conditions: at 1 µM.
Assay [20] deals with Leukocyte tyrosine kinase receptor (Homo sapiens) (UniProt P29376). Conditions: at 0.1 µM.
Leukocyte tyrosine kinase receptor (Homo sapiens), sequence (P29376 whole entry): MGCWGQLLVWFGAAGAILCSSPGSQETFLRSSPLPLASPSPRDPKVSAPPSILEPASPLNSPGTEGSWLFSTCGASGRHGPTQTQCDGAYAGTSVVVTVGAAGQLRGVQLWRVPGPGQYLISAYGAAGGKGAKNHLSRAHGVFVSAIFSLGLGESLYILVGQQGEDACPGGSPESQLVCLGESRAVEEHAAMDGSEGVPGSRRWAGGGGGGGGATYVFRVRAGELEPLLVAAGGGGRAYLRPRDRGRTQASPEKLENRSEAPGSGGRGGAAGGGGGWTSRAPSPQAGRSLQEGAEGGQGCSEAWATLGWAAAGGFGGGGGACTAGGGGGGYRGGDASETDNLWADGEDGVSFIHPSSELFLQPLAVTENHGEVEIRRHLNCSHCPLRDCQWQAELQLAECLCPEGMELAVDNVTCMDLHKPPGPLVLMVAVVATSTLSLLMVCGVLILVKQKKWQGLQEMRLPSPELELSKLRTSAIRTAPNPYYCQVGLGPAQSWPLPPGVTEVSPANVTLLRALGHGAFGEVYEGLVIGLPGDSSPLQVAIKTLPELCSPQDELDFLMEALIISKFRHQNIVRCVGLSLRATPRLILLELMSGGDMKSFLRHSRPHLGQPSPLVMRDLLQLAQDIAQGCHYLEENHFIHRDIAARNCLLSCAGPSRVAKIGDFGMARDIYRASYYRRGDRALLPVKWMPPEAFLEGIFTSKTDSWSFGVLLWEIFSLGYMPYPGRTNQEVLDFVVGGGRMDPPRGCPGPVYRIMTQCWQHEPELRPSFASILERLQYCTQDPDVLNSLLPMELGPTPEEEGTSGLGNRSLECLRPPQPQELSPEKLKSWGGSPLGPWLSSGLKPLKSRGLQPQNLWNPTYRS

Tyrosine-protein kinase Lck (Homo sapiens), sequence (P06239 2-509 limits assumed): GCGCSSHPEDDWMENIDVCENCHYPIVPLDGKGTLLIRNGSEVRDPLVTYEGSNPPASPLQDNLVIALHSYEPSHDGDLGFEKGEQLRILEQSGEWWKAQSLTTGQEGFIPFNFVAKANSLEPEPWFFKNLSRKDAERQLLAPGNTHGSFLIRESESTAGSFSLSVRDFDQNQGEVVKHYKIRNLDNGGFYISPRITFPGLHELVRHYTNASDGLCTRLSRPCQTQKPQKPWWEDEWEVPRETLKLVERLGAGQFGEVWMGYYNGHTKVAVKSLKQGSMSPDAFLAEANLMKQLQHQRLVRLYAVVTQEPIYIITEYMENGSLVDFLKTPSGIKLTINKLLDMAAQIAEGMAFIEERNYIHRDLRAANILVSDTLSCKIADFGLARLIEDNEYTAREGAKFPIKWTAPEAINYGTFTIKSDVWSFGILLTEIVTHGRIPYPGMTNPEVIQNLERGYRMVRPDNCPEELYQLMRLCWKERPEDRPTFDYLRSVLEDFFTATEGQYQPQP

For `COc1ccc(-c2ccncc2)cc1C(N)=O`, the inhibition (in general, the change of the read-out against control, counted positive when it falls) was 2.32% in assay [1]; 0.28% in assay [2]; 3.27% in assay [3]; 2.44% in [4]; 3.4% in [5]; -2% in assay [6]. Besides, the inhibition in [7] turned out to be 0.37%; in assay [8] it was 2.67%; in assay [9] it was 13%; in [10], 3.75%; in assay [11], 8.81%; in assay [12] it was 5.33%. Besides, the inhibition in assay [13] is 6.29%; in assay [14] it was 2.7%; in [15] it was 5.32%; in assay [16], -1.34%; in assay [17] it was -1.88%; in [18], 3.42%. Further, the inhibition in assay [19] was 4.47%; in assay [20] it was 5.46%.

Take `CC(C)=Cc1cccc2c1/C(=N/Nc1ccc(S(N)(=O)=O)cc1)C(=O)N2`: the inhibition turned out to be 4.66% in assay [1]; 2.53% in [2]; 17.6% in assay [3]; 2.18% in assay [4]; 34.2% in [5]; 5.65% in assay [6]. Moreover, the inhibition stood at 54.4% in assay [7]; 8.9% in [8]; 48.5% in [9]; 14.1% in assay [10]; 67.5% in assay [11]; 2.15% in assay [12]. For the same compound, the inhibition was 4.23% in [13]; 5.7% in assay [14]; 52.1% in assay [15]; 4.73% in assay [16]; 10.1% in assay [17]; 3.66% in assay [18]. The inhibition in [19] is 14.7%; in [20], 1.87%.

With `COc1ccc(COc2ccc(Cc3cnc(N)nc3N)cc2OC)cc1`, the inhibition in [1] was 2.31%; in assay [2], 3.77%; in assay [3], -0.05%; in [4] it was 1.99%; in assay [5], 4.19%; in assay [6], 2.12%. Further, the inhibition in assay [7] was 3.61%; in assay [8], 6.02%; in assay [9], 9.65%; in [10], 1.04%; in [11], 7.39%; in assay [12] it was -2.58%. In addition, the inhibition in assay [13] was -2.51%; in assay [14], -2.93%; in assay [15] it was -3.14%; in assay [16], 5.62%; in [17], 8.16%; in assay [18], 0.03%. The inhibition was 2.78% in [19] and -1.03% in [20].

For the compound `COc1cc(C=NNc2ncnc3c2cnn3-c2ccccc2)ccc1O`, the inhibition in [1] was 4.53%; in assay [2] it was 2.76%; in assay [3] it was 3.21%; in [4], 1.26%; in assay [5], 8.82%; in [6], -0.33%. In addition, the inhibition in assay [7] worked out at 4.39%; in assay [8], 12.4%; in assay [9], 49.6%; in assay [10] it was 15%; in assay [11] it was 67%; in assay [12], 2.68%. Further, the inhibition in assay [13] came out at 8.84%; in [14], 4.5%; in assay [15] it was 37.6%; in [16], 8.24%; in assay [17], 12.3%; in assay [18] it was 19.4%. The inhibition worked out at 63.9% in [19] and 2.19% in assay [20].

Regarding `N#Cc1c(NC(=O)c2cccc3ccccc23)sc2c1CCCC2`, the inhibition in assay [1] is 1.28%; in assay [2], 3.98%; in [3], 3.68%; in [4], 1.62%; in assay [5], 1.85%; in assay [6], -0.84%. The inhibition in assay [7] was determined as 1.51%; in assay [8], 6.33%; in [9], 9.83%; in [10], 2.71%; in assay [11], 0.84%; in [12] it was 1.1%. Besides, the inhibition was 2.67% in assay [13]; 2.84% in assay [14]; 1.87% in assay [15]; -1.27% in assay [16]; 3.59% in [17]; 2.98% in assay [18]. For the same compound, the inhibition in assay [19] stood at 4.35%; in [20], 2.58%.

For the compound `Cc1nn(C)c2cc(N(C)c3ccnc(Nc4cccc(S(N)(=O)=O)c4)n3)ccc12`, the inhibition was 8.33% in assay [1]; 12.3% in [2]; 54.9% in assay [3]; 7.43% in assay [4]; 59.5% in [5]; -0.24% in [6]. Moreover, the inhibition in assay [7] came out at 27.3%; in [8] it was 45.4%; in assay [9] it was 68.5%; in [10], 47%; in assay [11] it was 88%; in [12] it was 2.13%. In addition, the inhibition in [13] turned out to be 5.94%; in [14], 5.8%; in [15] it was 38.2%; in assay [16], 4.37%; in assay [17], 37.3%; in assay [18], 14%. For the same compound, the inhibition in assay [19] was found to be 57.4%; in assay [20], 5.42%.
